Laboratory results taken from PubChem BioAssay (NCATS).
Several values for one entry are separate records, joined by “and”; a condition that tells them apart may be missing. Identical values can stand only once. Records with an inconclusive call do not appear. Entries that show only a call come without a potency. Activity calls are given as the source filed them. Unless noted, calls follow the shape of the dose curve; as a rule, active = well fitted curve in the direction sought with a large enough effect; inconclusive = small, poorly fitted or top-dose-only effect, or another doubt; inactive = no such curve, though single readings can be large; an effect the other way counts as inactive or inconclusive.

Columns and labels:
[1] = biological target: Luciferin 4-monooxygenase (Photinus pyralis) (UniProt P08659); assay: Biochemical firefly luciferase enzyme assay for NPC (AID 624030); also: nearly all actives have a fitted effect of over 70% in size; also: potency is read from the fitted curve at half-maximal effect
In short: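 Direct inhibition of firefly luciferase enzyme (10 nM final, 50 mM Tris Acetate) assessed by luminescence within 5 minutes. Percent activity scaled between DMSO and PTC124 positive control, with concentration-effect curves classified by fit quality and response.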

[2] = S16 Schwann cell viability assay (CellTiter-Glo assay) (AID 624031); also: nearly all actives have a fitted effect of over 70% in size; also: potency is read from the fitted curve at half-maximal effect
In short: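 Native S16 Schwann cells (rat), serum-containing medium, overnight attachment then 24 h drug exposure at 37 °C/5% CO2. CellTiter-Glo ATP signal; normalized to cell-free and vehicle wells.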

[3] = biological target: Glutaminase kidney isoform, mitochondrial (Homo sapiens) (UniProt O94925); assay: qHTS for Inhibitors of Glutaminase (GLS): LOPAC Validation (AID 624146);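 also: glutamate product detected by oxidase and peroxidase coupled Amplex red fluorescence gain; nearly all actives have a fitted effect of over 60% in size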
In short: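 Two-point fluorescence kinetic (t0, 30 min RT) for hKGA; glutamate detected via glutamate oxidase–HRP–Amplex Red. Substrate: 1 mM L-glutamine solution; buffer 45 mM KH2PO4, pH 8.2.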

[4] = qHTS of Trypanosoma Brucei Inhibitors: LOPAC Validation (AID 624147)
In short: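 In this concentration-response screen, enzyme-free wells defined baseline while DMSO plates tracked drift. Each reaction combined TbPYK, substrate, compound and 130 uM ADP for 45 min at room temperature. Kinase-Glo Plus luminescence gave the signal.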

[5] = qHTS of Nrf2 Activators: LOPAC Validation (AID 624149)
In short: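 AREc32_Fluc cells, 1000/well, OPTI-MEM + 5% FBS, o/n 37 deg C 5% CO2; compound pin-transfer, 24 hr 37 deg C; Steady-Glo 30 min RT, luminescence read.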

[6] = HTS Assay for Allosteric Antagonists of the Human D2 Dopamine Receptor: Hit Validation in HTRF (AID 624455)
In short: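 HTRF read-out; cells stably expressing D1 receptor; hits scored for inhibition of D1-mediated response. Primary screen: calcium flux, force-coupled inducible Hek293 Trex D2 line, antagonism vs EC80 dopamine.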

[7] = qHTS assay for small molecule agonists of the antioxidant response element (ARE) signaling pathway (AID 651741; active = well fitted activation curve with a large enough effect in the signal ratio; the % refers to the signal ratio; also: potency is read from the fitted curve at half-maximal effect)
In short: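 Agonist activity is measured as ARE-driven beta-lactamase expression in a stable HepG2 reporter line, using 16 h compound treatment at 37 C and a FRET substrate fluorescence readout after 2 h.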

[8] = qHTS assay for small molecule activators of the nuclear factor-kappa B (NF-kB) signaling pathway (AID 651749; active = well fitted activation curve with a large enough effect in the signal ratio; the % refers to the signal ratio); conditions: NF-kB-bla ME-180 cells, beta-lactamase FRET ratio, 16 h; stronger effect = higher value
In short: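 FRET-based beta-lactamase detection in ME-180 cells reports NF-kB response-element-driven transcription following overnight (16 hr) compound treatment.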

[9] = S16 Schwann cell PMP22 intronic element firefly luciferase assay (AID 624032); also: nearly all actives have a fitted effect of over 30% in size
In short: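 Luciferase reporter of PMP22 intronic-element expression in stably transfected S16 rat Schwann cells, read by ONE-Glo luminescence after 24 h compound exposure at 37 C. Activity scaled between DMSO (0%) and positive-control PTC124; concentration-effect curves quality-classified.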

[10] = Cytotoxicity counterscreen for NFkB agonists and antagonists (AID 624476);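 also: cells exposed to compound for 48 hours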; also: potency is read from the fitted curve at half-maximal effect
[11] = qHTS Assay for Identification of Small Molecule Agonists for NFkB Signaling Pathway. (AID 624478);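 also: compounds tested together with TNF alpha at its EC50 of 10 pM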
In short: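 Read-out: 460/530 nm emission at 405 nm excitation after 2 h LiveBLAzer loading; ME-180 NFkB-bla reporter cells exposed 5 h at 37 C to compounds with 10 pM TNF alpha final.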

[12] = qHTS Assay for Identification of Small Molecule Antagonists for NFkB Signaling Pathway. (AID 624479; calls by dose curve;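 also: pathway stimulated with TNF alpha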; also: potency is read from the fitted curve at half-maximal effect)
[13] = Cell Proliferation Assay against the TMD8 Cell Line (AID 651645); conditions: TMD8 DLBCL cell line proliferation/viability; at 46.1 µM (top of the series) unless noted;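 also: cells exposed to compound for 48 h before reading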
In short: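 TMD8 cells, 500/well in RPMI with 5% FBS, dosed immediately and grown 48 h at 37 C, 5% CO2. CellTiter-Glo luminescence normalised to DMSO 100% and 9.2 uM bortezomib (final) 0%.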

[14] = Cell Proliferation Assay against the HBL1 Cell Line (AID 651646); conditions: HBL1 DLBCL cells; at 46.1 µM (top of the series) unless noted;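 also: cells exposed to compound for 48 h before reading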
In short: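 CellTiter-Glo luminescence after 48 h compound exposure at 37C gives percent activity, with DMSO as 100% and 9.2 uM bortezomib final as 0%. Cells: 500 log-phase HBL1 per well, RPMI plus 5% FBS.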

[15] = Cell Proliferation Assay against the TMD8 Cell Line (Caspase readout at 16 hrs) (AID 651712); also: potency is read from the fitted curve at half-maximal effect
In short: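 Caspase-Glo luminescence measured apoptosis after a 16 h, 37 C compound exposure of TMD8 cells (500 cells/well, 5% FBS RPMI). DMSO set 0% and bortezomib at 9.2 uM final set 100% activity.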

[16] = Cell Proliferation Assay against the TMD8 Cell Line (Caspase readout at 8 hrs) (AID 651713)
In short: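 Apoptosis readout: caspase 3/7 luminescence (Caspase-Glo), 15 min RT. Cells: TMD8, 500/well, RPMI + 5% FBS, no phenol red. Exposure 8 h, 37C. % activity vs DMSO = 0, bortezomib 9.2 uM final = 100.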

[17] = S16 Schwann cell PMP22 intronic element beta-lactamase assay (AID 624044; calls by dose curve; also: nearly all actives have a fitted effect of over 15% in size; also: potency is read from the fitted curve at half-maximal effect)
In short: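 Beta-lactamase reporter under a PMP22 intronic regulatory element in stable S16 rat Schwann cells; 24 h compound exposure. 460 nm blue signal normalized between DMSO (0%) and potassium clavulanate, with 535 nm FRET tracking viability; curves classed by r2 and response.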

[18] = qHTS assay for small molecule activators of the p53 signaling pathway (AID 651743; active = well fitted activation curve with a large enough effect in the signal ratio, not every such curve was filed as active; the % refers to the signal ratio); conditions: HCT-116 p53RE-bla, beta-lactamase FRET ratio, 16 h; stronger effect = higher value
In short: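 A beta-lactamase reporter under p53 response element control, stably carried by HCT-116 cells, reported pathway activation. Test compounds were applied for 16 hours at 37 C, and fluorescence was measured 2 hours after adding the B/G FRET substrate.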

[19] = qHTS assay for small molecule disruptors of the mitochondrial membrane potential - 1 hr assay (AID 651754; calls by dose curve; also: potency is read from the fitted curve at half-maximal effect; nearly all actives have a fitted effect of over 35% in size)
In short: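 Read-out: dye fluorescence at 490 nm ex/535 nm em (monomers) and 540 nm ex/590 nm em (aggregates) in HepG2 cells. Compound exposure 1 hr at 37C, followed by 30 min dye loading.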

Glutaminase kidney isoform, mitochondrial (Homo sapiens), sequence (O94925 whole entry, looked up, canonical isoform): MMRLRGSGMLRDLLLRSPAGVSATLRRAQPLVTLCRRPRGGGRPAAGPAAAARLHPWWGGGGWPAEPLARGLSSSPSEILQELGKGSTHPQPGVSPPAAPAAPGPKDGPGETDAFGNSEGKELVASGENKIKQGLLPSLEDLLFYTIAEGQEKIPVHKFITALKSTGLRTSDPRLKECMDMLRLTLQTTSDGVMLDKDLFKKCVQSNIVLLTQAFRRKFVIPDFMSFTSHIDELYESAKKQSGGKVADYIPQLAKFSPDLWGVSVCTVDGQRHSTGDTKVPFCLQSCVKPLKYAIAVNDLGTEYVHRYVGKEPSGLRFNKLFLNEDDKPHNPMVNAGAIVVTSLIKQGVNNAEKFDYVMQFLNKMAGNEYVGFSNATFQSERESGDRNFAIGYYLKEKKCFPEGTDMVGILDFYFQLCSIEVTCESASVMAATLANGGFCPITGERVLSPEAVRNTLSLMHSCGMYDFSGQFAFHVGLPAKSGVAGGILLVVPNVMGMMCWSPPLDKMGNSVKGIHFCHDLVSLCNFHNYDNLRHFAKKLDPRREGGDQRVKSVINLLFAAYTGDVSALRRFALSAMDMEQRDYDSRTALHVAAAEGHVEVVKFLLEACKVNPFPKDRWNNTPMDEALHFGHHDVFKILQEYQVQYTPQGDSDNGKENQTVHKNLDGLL
Luciferin 4-monooxygenase (Photinus pyralis), sequence (P08659 whole entry, looked up): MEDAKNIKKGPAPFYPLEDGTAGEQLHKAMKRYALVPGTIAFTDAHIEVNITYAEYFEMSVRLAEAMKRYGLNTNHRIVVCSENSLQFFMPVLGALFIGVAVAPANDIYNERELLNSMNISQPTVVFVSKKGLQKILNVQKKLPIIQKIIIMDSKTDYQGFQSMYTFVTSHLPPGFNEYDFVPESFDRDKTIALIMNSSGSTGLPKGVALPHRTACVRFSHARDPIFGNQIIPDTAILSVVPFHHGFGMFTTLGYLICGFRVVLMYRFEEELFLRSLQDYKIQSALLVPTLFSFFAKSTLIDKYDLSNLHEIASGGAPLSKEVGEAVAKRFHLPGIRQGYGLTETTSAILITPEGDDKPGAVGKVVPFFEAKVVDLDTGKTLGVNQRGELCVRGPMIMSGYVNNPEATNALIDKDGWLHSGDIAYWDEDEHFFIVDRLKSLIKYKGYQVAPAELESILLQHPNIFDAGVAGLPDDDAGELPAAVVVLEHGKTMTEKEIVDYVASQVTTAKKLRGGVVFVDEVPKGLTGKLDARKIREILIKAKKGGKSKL

CC(=O)O[C@]1(C(C)=O)CC[C@H]2[C@@H]3C=C(Cl)C4=CC(=O)[C@@H]5C[C@@H]5[C@]4(C)[C@H]3CC[C@@]21C
Potency [1]: inactive
Potency [2]: inactive
Potency [3]: inactive
outcome [4]: inactive
outcome [5]: inactive
outcome [6]: inactive
Potency [7]: 54.5 µM (active) and 42.2 µM (active)
activation [8]: -2.59% (inactive) and -0.559% (inactive)

CCn1cc(C(=O)O)c(=O)c2ccc(C)nc21
Potency [1]: inactive
Potency [2]: inactive
Potency [9]: inactive
Potency [3]: inactive
outcome [4]: inactive
outcome [6]: inactive
Potency [7]: inactive
activation [8]: -0.653% (inactive) and -1.68% (inactive)

Clc1ccc(C(c2ccc(Cl)cc2)n2cc[n+](CC(OCc3ccc(Cl)cc3Cl)c3ccc(Cl)cc3Cl)c2)cc1 (stereo unspecified)
Potency [3]: inactive
outcome [4]: inactive
outcome [5]: inactive
outcome [6]: inactive

CC(C)C(=O)Nc1ncc(-c2cc(C(F)F)nn2-c2c(Cl)cccc2Cl)s1
Potency [10]: inactive
outcome [11]: inactive
Potency [12]: 18.8 µM (active)
viability (% of control) [13]: 9.91%
viability, percent of control [14]: 14.4%
Potency [15]: 16.6 µM (active)
Potency [16]: inactive

O=C(O)c1ccc(-c2cc3cccnc3c(-c3ccc4nonc4c3)n2)cc1
Potency [10]: inactive
outcome [11]: inactive
Potency [12]: inactive
viability (% of control) [13]: 111%
viability, percent of control [14]: 91.1%
Potency [15]: inactive
Potency [16]: inactive

O=C(CCCCCCC(=O)Nc1ccccc1)NO
Potency [1]: inactive
Potency [2]: inactive
Potency [17]: 2.24 µM (active)
Potency [10]: 38.2 µM (active)
outcome [11]: inactive
Potency [12]: inactive
viability (% of control) [13]: 2.92% [at 92.2 µM]
viability, percent of control [14]: 3.42% [at 92.2 µM]
Potency [15]: 0.429 µM (active)
Potency [16]: inactive

OC[C@H]1O[C@@H](n2cnc3c2NC=NC[C@@H]3O)C[C@H]1O
Potency [10]: inactive
outcome [11]: inactive
Potency [12]: inactive
viability (% of control) [13]: 95.3%
viability, percent of control [14]: 105%
Potency [15]: inactive
Potency [16]: inactive

CC(C)OC(=O)C(C)(C)Oc1ccc(C(=O)c2ccc(Cl)cc2)cc1
Potency [1]: inactive
Potency [2]: inactive
Potency [9]: inactive
Potency [3]: inactive
outcome [5]: inactive
outcome [6]: inactive
activation [8]: -1.6% (inactive)

CN(C)Cc1ccc(-c2nc3cccc4c3n2CCNC4=O)cc1
Potency [10]: inactive
outcome [11]: inactive
Potency [12]: 23.7 µM (active)
viability (% of control) [13]: 17%
viability, percent of control [14]: 60.9%

Cc1nc(N)sc1-c1ccnc(Nc2ccc(N3CCOCC3)cc2)n1
Potency [10]: inactive
outcome [11]: inactive
Potency [12]: 2.66 µM (active)
viability (% of control) [13]: 4.33%
viability, percent of control [14]: 24.4%

COc1cccc(-c2cc(=O)c3ccccc3o2)c1N
Potency [3]: inactive
outcome [4]: inactive
outcome [5]: inactive
outcome [6]: inactive

O=C(O)c1c(Cl)c(Cl)c(Cl)c(Cl)c1-c1c2cc(I)c(=O)c(I)c-2oc2c(I)c(O)c(I)cc12
Potency [1]: 25.6 µM (active)
Potency [2]: inactive
Potency [17]: inactive

NC(N)=Nc1nc(CSCC/C(N)=N/S(N)(=O)=O)cs1
Potency [1]: inactive
Potency [2]: inactive
Potency [9]: inactive
outcome [4]: inactive
outcome [5]: inactive
outcome [6]: inactive

O=C(O)Cc1cccc2ccccc12
Potency [1]: inactive
Potency [2]: inactive
Potency [9]: inactive
Potency [7]: inactive
activation [18]: -2.96% (inactive) and -4.77% (inactive)
activation [8]: -0.417% (inactive) and -0.959% (inactive)

COCCCCC(=NOCCN)c1ccc(C(F)(F)F)cc1
Potency [1]: inactive
Potency [9]: inactive
Potency [17]: inactive

COC(=O)[C@@H]1[C@H]2C[C@H]3c4[nH]c5ccccc5c4CCN3C[C@@H]2CC[C@@H]1O
Potency [3]: inactive
outcome [4]: inactive
outcome [5]: inactive
outcome [6]: inactive

C[N+](C)(C)CC(=O)O
Potency [3]: inactive
outcome [5]: inactive
outcome [6]: inactive

CC/C(=C(\c1ccccc1)c1ccc(OCCN(C)C)cc1)c1ccccc1
Potency [1]: inactive
Potency [2]: 32.2 µM (active)
Potency [3]: inactive
outcome [4]: inactive
outcome [5]: inactive
outcome [6]: inactive

N#Cc1ccc(NC(=O)Nc2ccccc2Br)c2n[nH]nc12
Potency [10]: inactive
Potency [12]: inactive
viability (% of control) [13]: 12.8%
viability, percent of control [14]: 69.7%
Potency [15]: inactive
Potency [16]: inactive

CC(C)(C(=O)NCC(F)(F)C(F)(F)F)C(=O)N[C@@H]1C(=O)Nc2ccccc2-c2ccccc21
Potency [10]: inactive
outcome [11]: inactive
Potency [12]: inactive
viability (% of control) [13]: 61.9%
viability, percent of control [14]: 73.4%
Potency [15]: inactive
Potency [16]: inactive

O=C1C(Cl)=C(NCCN2CCOCC2)C(=O)c2ncccc21
Potency [10]: 2.35 µM (active)
outcome [11]: inactive
Potency [12]: 2.11 µM (active)
viability (% of control) [13]: 3.41%
viability, percent of control [14]: 2.09%
Potency [15]: inactive
Potency [16]: inactive

NC(CO)(CO)CCc1ccc(Sc2cccc(OCc3ccccc3)c2)cc1Cl
viability (% of control) [13]: 0.474%
viability, percent of control [14]: 1.28%
Potency [15]: inactive

O=C(O)c1cc(O)c2c(c1)C(=O)c1cccc(O)c1C2=O
activation [8]: 1% (inactive)
Potency [19]: 8.41 µM (active)

CO[C@H]1C=CC=C(C)C(=O)NC2=CC(=O)C(NCCN(C)C)=C(C[C@@H](C)C[C@H](OC)[C@@H](O)[C@@H](C)C=C(C)[C@@H]1OC(N)=O)C2=O
outcome [11]: inactive
viability (% of control) [13]: 3.74%
viability, percent of control [14]: 4.29%

CC(=O)N(C)C1(c2ccccc2)CCN(CCC[C@]2(c3ccc(Cl)c(Cl)c3)CCCN(C(=O)c3ccccc3)C2)CC1
Potency [10]: 23.5 µM (active)
outcome [11]: inactive
viability (% of control) [13]: 1.74%
viability, percent of control [14]: 1.69%
Potency [15]: 11.8 µM (active)
